Assay results: PubChem BioAssay (Tox21)
Inconclusive results are not listed. The source made the active and inactive calls. Unless noted, calls follow the shape of the dose curve; as a rule, active = well fitted curve in the direction sought with a large enough effect in the repeat runs; inconclusive = weak or mixed curves; inactive = no such curve, though single readings can be large; an effect the other way counts as inactive or inconclusive.

Experiments:
[1] = target: Luciferin 4-monooxygenase (Photinus pyralis) (UniProt P08659); experiment: qHTS assay to identify small molecule inhibitors of firefly luciferase (AID 1224835); also: series mostly up to about 120 µM; nearly all actives have a fitted effect of over 25% in size
Luciferin 4-monooxygenase (Photinus pyralis), sequence (P08659 whole entry, looked up): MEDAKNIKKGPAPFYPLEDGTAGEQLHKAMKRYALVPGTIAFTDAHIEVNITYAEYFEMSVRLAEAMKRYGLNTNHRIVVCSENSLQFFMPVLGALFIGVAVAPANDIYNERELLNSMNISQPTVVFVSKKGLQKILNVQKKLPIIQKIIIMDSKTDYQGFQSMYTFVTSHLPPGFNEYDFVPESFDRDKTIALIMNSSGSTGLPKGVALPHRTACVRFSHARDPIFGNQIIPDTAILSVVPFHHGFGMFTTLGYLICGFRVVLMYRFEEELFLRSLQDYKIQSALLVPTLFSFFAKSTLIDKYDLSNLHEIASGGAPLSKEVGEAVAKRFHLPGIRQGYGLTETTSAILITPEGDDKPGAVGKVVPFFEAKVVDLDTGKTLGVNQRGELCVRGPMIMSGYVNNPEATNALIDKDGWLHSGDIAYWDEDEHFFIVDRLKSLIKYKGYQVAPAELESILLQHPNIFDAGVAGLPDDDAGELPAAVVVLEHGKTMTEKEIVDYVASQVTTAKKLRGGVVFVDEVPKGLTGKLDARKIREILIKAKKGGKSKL
In short: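 Inhibition of purified Photinus luciferase is measured by luminescence. Substrate levels (D-luciferin, ATP) sit at their KM values. Each compound is tested in a concentration series.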

[2] = qHTS assay to identify small molecule agonists of the constitutive androstane receptor (CAR) signaling pathway - cell viability counter screen (AID 1224836); also: series mostly up to about 92 µM; nearly all actives have a fitted effect of over 45% in size
In short: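 Counter screen multiplexed with the CAR reporter readout: HepG2 cells co-transfected with hCAR and the CYP2B6-2.2kb construct receive a 15-concentration compound series and 0.75 uM PK11195 (final), then CellTiter-Fluor fluorescence is read after 23 h.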

[3] = qHTS assay to identify small molecule antagonists of the constitutive androstane receptor (CAR) signaling pathway - cell viability counter screen (AID 1224837); also: series mostly up to about 92 µM; nearly all actives have a fitted effect of over 45% in size
In short: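 HepG2 cells stably expressing hCAR and a CYP2B6-2.2kb reporter were plated and pre-incubated 4 hr at 37 C/5% CO2, then given compounds at 15 concentrations plus 50 nM CITCO (final). After 23 hr, viability was read by CellTiter-Fluor fluorescence.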

[4] = target: Nuclear receptor subfamily 1 group I member 3 (Homo sapiens) (UniProt Q14994); experiment: qHTS assay to identify small molecule antagonists of the constitutive androstane receptor (CAR) signaling pathway (AID 1224838); also: nearly all actives have a fitted effect of over 40% in size
Nuclear receptor subfamily 1 group I member 3 (Homo sapiens), sequence (Q14994 whole entry, looked up): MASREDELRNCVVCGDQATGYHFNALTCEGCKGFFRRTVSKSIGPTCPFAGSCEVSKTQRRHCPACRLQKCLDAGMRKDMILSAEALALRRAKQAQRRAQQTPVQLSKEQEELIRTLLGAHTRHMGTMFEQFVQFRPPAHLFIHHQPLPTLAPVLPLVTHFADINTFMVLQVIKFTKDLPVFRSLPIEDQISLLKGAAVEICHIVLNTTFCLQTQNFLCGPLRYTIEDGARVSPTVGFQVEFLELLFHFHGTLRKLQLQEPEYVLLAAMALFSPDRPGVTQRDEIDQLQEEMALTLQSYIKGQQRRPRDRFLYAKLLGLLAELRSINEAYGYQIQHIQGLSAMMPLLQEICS
In short: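 HepG2 cells stably co-transfected with hCAR and a CYP2B6-2.2kb luciferase reporter were seeded 4 h before compound addition at 15 concentrations. Cells were stimulated with 50 nM CITCO (final) for 24 h at 37 C; luciferase luminescence was then read.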

[5] = target: Nuclear receptor subfamily 1 group I member 3 (Homo sapiens) (UniProt Q14994); experiment: qHTS assay to identify small molecule agonists of the constitutive androstane receptor (CAR) signaling pathway (AID 1224839); also: series mostly up to about 92 µM; nearly all actives have a fitted effect of over 15% in size
In short: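 A 15-concentration quantitative screen uses HepG2 cells co-transfected stably with human CAR and CYP2B6-2.2kb reporter. Treatment lasts 24 h with 0.75 uM PK11195 final present; ONE-Glo luminescence is the signal.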

[6] = qHTS assay to identify small molecule antagonists of the estrogen related receptor signaling pathway with the pleiotropic PPARgamma coactivator (PGC) from Tox21 10K library - cell viability counter screen (AID 1224840; active = well fitted cell-killing curve with a large enough effect in the repeat runs, not every such curve was filed as active; also: nearly all actives have a fitted effect of over 40% in size)
In short: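 PGC/ERR cells were seeded at 2,000 cells/well and left 6 hours at 37 C/5% CO2 before pin-tool addition of compounds in DMSO. After 17.5 hours at 37 C, CellTiter-Fluor was added and fluorescence read 30 minutes later.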

[7] = qHTS assay to identify small molecule antagonists of the estrogen related receptor signaling pathway with the pleiotropic PPARgamma coactivator (PGC) from Tox21 10K library (AID 1224841; call rule not given here; also: series mostly up to about 92 µM; actives are mostly falling curves and most rising ones were filed inactive; nearly all actives have a fitted effect of over 50% in size)
In short: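 PGC/ERR reporter cells were seeded at 2,000 cells/well and held 6 hours at 37 C/5% CO2 before pin-tool addition of compounds in DMSO. After 18 hours at 37 C, One-Glo was added and luminescence read after 30 minutes at room temperature.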

[8] = qHTS assay to identify small molecule agonists of the estrogen related receptor signaling pathway with the pleiotropic PPARgamma coactivator (PGC) from Tox21 10K library (AID 1224842); also: nearly all actives have a fitted effect of over 15% in size
In short: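 Luminescence from One-Glo (30 min, room temperature) measured after PGC/ERR cells had 18 h at 37 C with pinned compound (23 nL in DMSO). Cells had been seeded at 2,000 per well and pre-incubated 6 h.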

[9] = target: Thyrotropin receptor (Homo sapiens) (UniProt P16473); experiment: qHTS assay to identify small molecule agonists of the thyroid stimulating hormone receptor (TSHR) signaling pathway (AID 1224843; calls by dose curve; also: nearly all actives have a fitted effect of over 45% in size)
Thyrotropin receptor (Homo sapiens), sequence (P16473 whole entry, looked up): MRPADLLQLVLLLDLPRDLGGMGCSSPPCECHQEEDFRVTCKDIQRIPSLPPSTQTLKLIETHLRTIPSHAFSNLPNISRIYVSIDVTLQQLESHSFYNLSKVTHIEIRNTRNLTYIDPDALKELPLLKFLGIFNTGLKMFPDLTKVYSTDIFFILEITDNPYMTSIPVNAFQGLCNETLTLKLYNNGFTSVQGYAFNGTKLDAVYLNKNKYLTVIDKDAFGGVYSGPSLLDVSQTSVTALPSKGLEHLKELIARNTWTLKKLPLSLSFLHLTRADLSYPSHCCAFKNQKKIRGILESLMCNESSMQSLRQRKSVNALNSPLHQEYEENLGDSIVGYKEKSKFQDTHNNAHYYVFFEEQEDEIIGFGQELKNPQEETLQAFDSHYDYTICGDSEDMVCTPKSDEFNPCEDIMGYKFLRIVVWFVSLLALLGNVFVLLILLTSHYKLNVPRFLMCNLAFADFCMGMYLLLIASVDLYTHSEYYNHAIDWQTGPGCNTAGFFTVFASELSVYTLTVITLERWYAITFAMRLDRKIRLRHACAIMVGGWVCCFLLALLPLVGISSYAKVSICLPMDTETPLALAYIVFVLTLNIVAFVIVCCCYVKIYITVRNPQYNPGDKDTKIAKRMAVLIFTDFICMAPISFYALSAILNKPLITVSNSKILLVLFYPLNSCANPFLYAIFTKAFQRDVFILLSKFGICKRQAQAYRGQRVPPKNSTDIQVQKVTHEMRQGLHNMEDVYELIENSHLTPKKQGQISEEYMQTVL
In short: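 Screening of the Tox21 10K collection used HEK293 cells engineered with TSHR at 800 cells per well. After a 30-min room-temperature compound exposure, HTRF cAMP reagents were added and fluorescence recorded 1 h later.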

[10] = qHTS assay to identify small molecule agonists of the hypoxia (HIF-1) signaling pathway - cell viability counter screen (AID 1224844; calls by dose curve; also: nearly all actives have a fitted effect of over 50% in size)
In short: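 HRE-bla ME-180 cells in medium with 0.5% dialyzed FBS were preincubated 5 hrs at 37C, exposed to compounds for 17 hrs, then viability was read as CellTiter-Glo luminescence after 30 min at room temperature, in the reporter wells.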

[11] = qHTS assay to identify small molecule agonists of H2AX (AID 1224845; active = well fitted activation curve with a large enough effect in the signal ratio in the repeat runs, not every such curve was filed as active; the % refers to the signal ratio)
In short: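 Phospho-H2AX Ser139 measured by HTRF (ex 320 nm; em 665 and 620 nm) after 24 hr antibody incubation. Compounds, 15 concentrations, 0.76% DMSO, were applied to CHO-K1 cells for 3hr at 37C before lysis.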

[12] = qHTS assay to identify small molecule agonists of the hypoxia (HIF-1) signaling pathway (AID 1224846; active = well fitted activation curve with a large enough effect in the signal ratio in the repeat runs, not every such curve was filed as active; the % refers to the signal ratio)
In short: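 HRE-bla ME-180 cells (beta-lactamase reporter under hypoxia response element) were plated at 2,000 cells/well in medium with 0.5% dialyzed FBS, rested 5 hrs, then given compounds in DMSO for 17 hrs at 37C, 5% CO2. Reporter induction was read with CCF4-AM FRET substrate.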

[13] = qHTS assay to identify small molecule agonists of H2AX - cell viability counter screen (AID 1224847; calls by dose curve; also: top concentration of the series differs between compounds; nearly all actives have a fitted effect of over 30% in size)
In short: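 We seed wild-type CHO-K1 cells overnight, treat them for 3 hr at 37C with compounds in 15-concentration series, and quantify remaining viability by CellTiter-Glo luminescence.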

[14] = qHTS assay to identify small molecule antagonists of the estrogen related receptor (ERR) signaling pathway from Tox21 library (AID 1224848); also: nearly all actives have a fitted effect of over 50% in size
In short: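 Antagonist-mode screen of the Tox21 10K library in an NTP-provided ERR reporter cell line; 18 h compound exposure at 37 C, luminescence measured with ONE-Glo.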

[15] = qHTS assay to identify small molecule agonists of the estrogen related receptor (ERR) signaling pathway from Tox21 library (AID 1224849; calls by dose curve; also: nearly all actives have a fitted effect of over 15% in size)
In short: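 ERR reporter cell line (NTP) seeded, rested 6 h at 37 C/5% CO2, then pinned with Tox21 compounds in DMSO. After 18 h at 37 C, ONE-Glo luciferase luminescence was read following 30 min at room temperature.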

[16] = qHTS RealTime-Glo MT Cell Viability Assay in HepG2 cells - 24 hour (AID 1224867); also: nearly all actives have a fitted effect of over 50% in size
In short: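 qHTS, HepG2, 600 cells/well, RealTime-Glo (NanoLuc + prosubstrate) added with cells; 5 h preincubation; DMSO compound addition; 37 C; luminescence at 0/8/16/24/32/40 h.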

[17] = qHTS RealTime-Glo MT Cell Viability Assay in HEK293 cells - 32 hour (AID 1224868)
In short: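 Assay medium contained NanoLuc luciferase plus cell-permeant prosubstrate, added with HEK293 cells at 600 cells/well. After 5 h at 37 C/5% CO2 compounds were added; plates stayed at 37 C for 40 h with serial luminescence reads.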

[18] = A CellTox Green Cytotoxicity Assay to monitor cytotoxicity in HEK293 cells - 0 hour (AID 1224869); also: nearly all actives have a fitted effect of over 50% in size
In short: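 HEK293 cells premixed with CellTox Green dye were seeded at 600 cells/well and left 5 h at 37 C/5% CO2 before pin transfer of 23 nL compound in DMSO. Fluorescence from dye bound to dead-cell DNA was read during 40 h treatment.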

[19] = qHTS RealTime-Glo MT Cell Viability Assay in HepG2 cells - 40 hour (AID 1224870); also: nearly all actives have a fitted effect of over 50% in size
In short: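 Real-time viability: cells seeded at 600 per well together with NanoLuc and cell-permeant prosubstrate, compounds added after 5 h incubation. Luminescence tracked at 0, 8, 16, 24, 32 and 40 h of exposure.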

[20] = qHTS assay to identify small molecule antagonists of the estrogen related receptor (ERR) signaling pathway from Tox21 library - cell viability counter screen (AID 1224834); also: nearly all actives have a fitted effect of over 30% in size
In short: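 ERR reporter cells were plated 6 h before compound addition, then exposed to test compounds in DMSO for 17.5 h at 37 C. Viability was read as CellTiter-Fluor fluorescence after a 30-minute incubation at 37 C.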

Measured: Potency

C[C@H]1C[C@H]2[C@@H]3CCC4=CC(=O)C=C[C@]4(C)[C@H]3C(=O)C[C@]2(C)[C@@]1(O)C(=O)CO
not listed: [20]
inactive: all other assays above

Cc1ccnc(NS(=O)(=O)c2ccc(N)cc2)n1
not listed: [2] | [3] | [4] | [5] | [12]
inactive: all other assays above

CCN1CCOCC1
not listed: [1] | [7] | [8] | [9] | [14] | [15]
inactive: all other assays above

Cc1c(N)c(=O)n(-c2ccccc2)n1C
not listed: [1] | [4] | [5] | [7] | [8] | [12] | [14] | [15]
inactive: all other assays above

CO[C@@]1(NC(=O)C(C(=O)O)c2ccc(O)cc2)C(=O)N2C(C(=O)O)=C(CSc3nnnn3C)CO[C@@H]21 (some centres not stated)
not listed: [1] | [3] | [10] | [12]
inactive: all other assays above

C1CCC2=NCCCN2CC1
not listed: [1] | [3] | [7] | [8] | [11] | [14] | [15]
inactive: all other assays above

CN(C)CCCCCCN(C)C
not listed: [1] | [11]
inactive: all other assays above

Cc1ccc(C(=O)Nc2ccc(S(=O)(=O)O)c3cc(S(=O)(=O)O)cc(S(=O)(=O)O)c23)cc1NC(=O)c1cccc(NC(=O)Nc2cccc(C(=O)Nc3cc(C(=O)Nc4ccc(S(=O)(=O)O)c5cc(S(=O)(=O)O)cc(S(=O)(=O)O)c45)ccc3C)c2)c1
not listed: [1] | [4] | [5] | [11] | [18]
inactive: all other assays above
